# The campaign covered roughly 5,500 compounds. About 2,000 (36%) were called active. Inconclusive results (about 18%) are left out. Some of the results follow. Values without a mark were called inactive. Rule as the data show it: active = normalized growth mostly below about 0.91 (no sharp cut-off); inconclusive = no clear call, values can overlap the other calls; inactive = mostly above about 0.92.
# Test: chemical genetic growth profiling, strain panel (AID 1159580);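 also: tested at 20 µM; growth read once vehicle control cultures reached saturation at 30 °C; 1 = growth at the plate median or of vehicle wells; lower values mean less growth of the strain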
# Settings: growth OD
# [1] = S. cerevisiae deletion strains, locus YBR229C, strain ROT2, active compounds read low
# [2] = S. cerevisiae deletion strains, locus YCL061C, strain MRC1, active compounds read low
# [3] = S. cerevisiae deletion strains, locus YDL101C, strain DUN1, active compounds read low
# [4] = S. cerevisiae deletion strains, locus YDL134C, strain PPH21, active compounds read low
# [5] = S. cerevisiae deletion strains, locus YDR150W, strain NUM1, active compounds read low
# [6] = S. cerevisiae deletion strains, locus YEL061C, strain CIN8, active compounds read low
# [7] = S. cerevisiae deletion strains, locus YGR078C, strain PAC10, active compounds read low
# [8] = S. cerevisiae deletion strains, locus YHR030C, strain SLT2, active compounds read low
# [9] = S. cerevisiae deletion strains, locus YHR087W, strain rtc3, active compounds read low
# [10] = S. cerevisiae deletion strains, locus YJR043C, strain POL32, active compounds read low
# [11] = S. cerevisiae deletion strains, locus YJR075W, strain HOC1, active compounds read low
# [12] = S. cerevisiae deletion strains, locus YLR039C, strain RIC1, active compounds read low
# [13] = S. cerevisiae deletion strains, locus YLR058C, strain SHM2 (second series), active compounds read low
# [14] = S. cerevisiae deletion strains, locus YLR085C, strain ARP6, active compounds read low
# [15] = S. cerevisiae deletion strains, locus YLR262C, strain YPT6, active compounds read low
# [16] = S. cerevisiae deletion strains, locus YML094W, strain GIM5, active compounds read low
# [17] = S. cerevisiae deletion strains, locus YMR219W, strain ESC1, active compounds read low
# [18] = S. cerevisiae deletion strains, locus YMR263W, strain SAP30, active compounds read low
# [19] = S. cerevisiae deletion strains, locus YNL153C, strain GIM3, active compounds read low
# [20] = S. cerevisiae deletion strains, locus YNL298W, strain CLA4 (second series), active compounds read low
# [21] = S. cerevisiae deletion strains, locus YNL322C, strain KRE1, active compounds read low
# [22] = S. cerevisiae deletion strains, locus YNR030W, strain Alg12, active compounds read low
# [23] = S. cerevisiae deletion strains, locus YPL055C, strain LGE1, active compounds read low
# [24] = S. cerevisiae deletion strains, locus YPL241C, strain CIN2, active compounds read low
# [25] = S. cerevisiae deletion strains, locus YPR135W, strain CTF4, active compounds read low
structure (smiles),measurement,setting,value
Cc1cc(Br)c(OCC(=O)NN)c2c1CCC2,normalized growth,"S. cerevisiae deletion strains, locus YAL013W, strain DEP1, active compounds read low",1
same,normalized growth,[1],1
same,normalized growth,[2],1.01
same,normalized growth,[3],0.995
same,normalized growth,[4],1
same,normalized growth,[5],1.05
same,normalized growth,[6],0.985
same,normalized growth,[7],0.999
same,normalized growth,[8],0.856
same,normalized growth,[9],0.993
same,normalized growth,[10],0.998
same,normalized growth,[11],0.989
same,normalized growth,"S. cerevisiae deletion strains, locus YKL190W, strain CNB1, active compounds read low",0.989
same,normalized growth,[12],0.608 (active)
same,normalized growth,[13],0.999
same,normalized growth,[14],0.947
same,normalized growth,[15],0.584 (active)
same,normalized growth,[16],0.975
same,normalized growth,[17],1
same,normalized growth,[18],0.961
same,normalized growth,[19],1.02
same,normalized growth,[20],0.979
same,normalized growth,[21],0.994
same,normalized growth,[22],0.997
same,normalized growth,[23],0.915
same,normalized growth,[24],1.02
same,normalized growth,[25],0.906
Cc1ccc(OCC(=O)NN)c2c1CCC2,normalized growth,[1],1
same,normalized growth,[2],0.994
same,normalized growth,[3],1.03
same,normalized growth,[4],1.01
same,normalized growth,[5],1.01
same,normalized growth,[6],1.01
same,normalized growth,[7],0.989
same,normalized growth,[8],0.985
same,normalized growth,[9],1.04
same,normalized growth,[10],0.99
same,normalized growth,[11],0.989
same,normalized growth,[12],0.867
same,normalized growth,[13],1.01
same,normalized growth,[14],1.01
same,normalized growth,[15],0.913
same,normalized growth,[16],1.01
same,normalized growth,[17],0.991
same,normalized growth,[18],1.01
same,normalized growth,"S. cerevisiae deletion strains, locus YMR307W, strain GAS1, active compounds read low",0.963
same,normalized growth,[19],1
same,normalized growth,[20],0.989
same,normalized growth,[21],0.997
same,normalized growth,[22],1.01
same,normalized growth,"S. cerevisiae deletion strains, locus YOL006C, strain TOP1, active compounds read low",1.01
same,normalized growth,[23],1.01
same,normalized growth,[24],1.01
same,normalized growth,[25],0.982
same,normalized growth,"S. cerevisiae strains, strain wild type, active compounds read low",1.01
